Source: PubChem (National Center for Advancing Translational Sciences (NCATS))
DT40 TDP1 no CPT: qHTS for Inhibitors of human tyrosyl-DNA phosphodiesterase 1 (TDP1): qHTS in cells in absence of CPT | DT40 Tdp1-/- hTDP1 cells, no CPT, ATP luminescence, 48 h | Potency, µM (doses to about 46.2 µM), inactives show top-dose activity change, negative = growth inhibition, usual class: inhibitors | 420,000 tested, 15% active; also: nearly all actives have a fitted effect of over 55% in size
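Chicken DT40 Tdp1-/- cells stably complemented with human TDP1 were seeded at 400 cells/well with DMSO in place of 20 nM camptothecin. After compound pinning, cells grew at least 48 hr at 37 °C; viability read by CellTiter-Glo luminescence.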
Gal4-VP16 FLuc: VP16 counterscreen qHTS for inhibitors of ROR gamma transcriptional activity. Potency, µM (titrated, usually from 53.6 µM), without a hit: at the top dose activity, negative = inhibition, hits mostly inhibitors. Drosophila S2 Gal4-VP16 UAS-luciferase, luminescence, 20 h. AID 2546, 2010. 310,000 tested, 3.5% active;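 also: Gal4-VP16 expression switched on by copper sulfate through the metallothionein promoter; nearly all actives have a fitted effect of over 50% in size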
RORg inh: qHTS for inhibitors of ROR gamma transcriptional activity; 310,000 tested, 5.4% active; Potency, µM (top dose mostly 53.6 µM), for the others: top-dose activity change, negative = inhibition, actives largely listed as inhibitors; Nuclear receptor ROR-gamma (Mus musculus), P51450; Drosophila S2 Gal4-RORgamma UAS-luciferase reporter, 20 h; also: nearly all actives have a fitted effect of over 60% in size
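A Gal4/UAS one-hybrid system in insect cells: metallothionein-promoter Gal4–ROR gamma fusion plus Photinus luciferase reporter. Copper sulfate 700 uM final, 20 hr ambient incubation, luminescent detection after 10 min with reagent.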
TDP1 block: qHTS Assay for Inhibitors of Tyrosyl-DNA Phosphodiesterase (TDP1) | Tyrosyl-DNA phosphodiesterase 1 (Homo sapiens), Q9NUW8 | recombinant TDP1, AlphaScreen DNA substrate cleavage | Potency, µM (top dose mostly 130 µM), for the others: at the top dose activity change, negative = inhibition, hits mostly inhibitors | 350,000 tested, 0.28% active; also: nearly all actives have a fitted effect of over 40% in size
Target sequence (Q9NUW8 whole entry, looked up): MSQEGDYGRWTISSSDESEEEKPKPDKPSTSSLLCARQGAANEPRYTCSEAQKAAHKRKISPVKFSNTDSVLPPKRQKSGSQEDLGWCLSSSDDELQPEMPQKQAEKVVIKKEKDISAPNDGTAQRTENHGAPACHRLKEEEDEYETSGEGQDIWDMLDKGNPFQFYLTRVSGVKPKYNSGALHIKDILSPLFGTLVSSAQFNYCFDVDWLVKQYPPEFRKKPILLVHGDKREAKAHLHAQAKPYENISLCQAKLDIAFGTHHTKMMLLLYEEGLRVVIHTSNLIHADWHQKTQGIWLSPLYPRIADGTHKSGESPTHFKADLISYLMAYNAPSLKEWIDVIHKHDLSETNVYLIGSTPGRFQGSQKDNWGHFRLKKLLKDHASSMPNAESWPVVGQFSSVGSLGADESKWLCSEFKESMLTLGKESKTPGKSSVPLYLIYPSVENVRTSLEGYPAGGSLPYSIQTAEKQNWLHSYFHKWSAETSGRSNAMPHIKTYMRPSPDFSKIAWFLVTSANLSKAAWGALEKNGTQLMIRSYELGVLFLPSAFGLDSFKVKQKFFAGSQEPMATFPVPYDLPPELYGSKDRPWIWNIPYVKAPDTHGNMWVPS
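Compounds were preincubated with Tdp1 (1 nM final) for 15 min at room temperature before substrate (15 nM final) started a 5 min reaction; beads (10 ug/ml final) were then added for 10 min before AlphaScreen detection.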
DT40 TDP1 CPT: qHTS for Inhibitors of human tyrosyl-DNA phosphodiesterase 1 (TDP1): qHTS in cells in presence of CPT; 420,000 tested, 12% active; Potency, µM (series often up to 46.2 µM), inactives show top-dose activity change, negative = growth inhibition, actives largely listed as inhibitors; chicken DT40 Tdp1-/-;hTDP1 cells + 20 nM CPT, ATP luminescence, 48 h; AID 686979, 2013; also: nearly all actives have a fitted effect of over 55% in size
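Chicken DT40 Tdp1-/- cells complemented with human TDP1, 400 cells/well, exposed to compounds plus 20 nM camptothecin for at least 48 h at 37 C; viability read as ATP content by CellTiter-Glo luminescence.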
The depositor's hits bear a star; ? = inconclusive; nt = no result shown; [ ] = dose if it differs, or a comment. Compounds with a hit are over-represented: about 19% of the library has one in this group of screens. Calls follow the shape of the dose curve; as a rule, active = well fitted curve in the direction sought with a large enough effect; inconclusive = small, poorly fitted or top-dose-only effect, or another doubt; inactive = no such curve, though single readings can be large; an effect the other way counts as inactive or inconclusive. % is scaled to controls: 0 for no effect and ±100 for the full control effect; potency is read from the fitted curve at half-maximal effect.

SMILES	DT40 TDP1 no CPT	Gal4-VP16 FLuc	RORg inh	TDP1 block	DT40 TDP1 CPT
Cc1cc2nc(-c3cccc(Br)c3)c(Cc3cccc(Cl)c3)n2c(C)c1Br	-14%	nt	nt	nt	-2%
O=C(O)CCc1nnc2cnc3ccccc3n12	2%	nt	nt	1%	4%
CCOc1ccccc1N(CC(=O)N1CCN(Cc2ccccc2)CC1)S(=O)(=O)c1ccccc1	8.2µM*	nt	nt	nt	23µM*
COCc1cc(C)nc2sc(C(=O)N3CCCC3)c(N)c12	-19%	0%	0%	3%	-16%
Cc1nc(NC(=O)c2ccccc2)nc2cc3c(cc12)OCO3	-24%	-19%	-17%	-2%	4%
COc1ccc(-c2cc(-c3c(O)c(OC)c4occc4c3OC)[nH]n2)cc1OC	21µM*	8.9µM*	7.9µM*	8%	?
Cn1c(=O)cc(OCCCC(=O)Nc2ccccn2)c2ccccc21	?	5%	-36%	2%	-22%
O=C(c1ccc2c(c1)N(Cc1cccc(Cl)c1)C(=O)c1ccccc1S2(=O)=O)N1CCCCC1	?	nt	nt	1%	16µM*
Oc1oc(-c2ccccc2)nc1C=Nc1cccc2ccccc12	16µM*	5%	5%	?	?
CCN(CC)S(=O)(=O)c1ccc2c(c1)c(=O)c(C(=O)NCc1cccs1)cn2C	?	-8%	17%	0%	?
COc1ccc(-c2noc(C3CCCN(C(=O)c4ccccc4OC)C3)n2)cc1 (stereo not given)	15µM*	1%	?	nt	?
COC(=O)c1ccc(NC(=O)CCN2C(=O)C3C4CCC(C4)C3C2=O)cc1 (stereo not given)	-21%	7%	?	4%[56.1 µM]	-4%
O=C(CN1CCOCC1)Nc1ccc2c(c1)OCCO2	33%	16%	0%	0%	-3%
Cc1ccc(C(=O)NCC2CCCO2)cc1S(=O)(=O)N1CCCCC1 (stereo not given)	4%	-3%	-1%	4%	-1%
COC(=O)Cn1c(=NC(=O)c2cc(-c3cccs3)nc3ccccc23)sc2cc(S(N)(=O)=O)ccc21	9.2µM*	?	-19%	-1%	?
Cc1cc(/C=C(\C#N)C(=O)NCC2CCCO2)c(C)n1-c1ccc(Cl)cc1 (stereo not given)	?	-5%	?	11%	10µM*
O=C(CSc1nnnn1-c1cccc2c1CCCC2)N1CCOCC1	-27%	-9%	-1%	-2%	-13%
Cc1nc(N[C@@H](Cc2c[nH]c3ccccc23)C(=O)O)c2oc3ccccc3c2n1	-12%	-8%	16%	-8%	-14%
CC1CC(C)CN(S(=O)(=O)N2CCCC(C(=O)NCCCN3CCCCC3C)C2)C1 (stereo not given)	7%	-11%	-15%	5%	-10%
Cc1cc(C)cc(N2C(=O)CS(=O)(=O)C23C(=O)N(Cc2ccc(F)cc2)c2ccc(C)cc23)c1 (stereo not given)	21µM*	nt	nt	0%	18µM*
COc1ccc(NC(=O)C2CCCN2S(=O)(=O)c2cccs2)c([N+](=O)[O-])c1 (stereo not given)	10µM*	nt	nt	-2%	21µM*
COc1ccc(C(C(=O)NCc2ccccc2)N(C(=O)Cn2nnc3ccccc32)c2ccc(F)cc2)cc1 (stereo not given)	15µM*	nt	nt	2%	?
COC(=O)[C@]1(Cc2ccccc2)N[C@H](CN(C)C(=O)c2ccc(C)cc2)[C@@H]2C(=O)N(Cc3ccccc3)C(=O)[C@@H]21	18µM*	nt	nt	0%	?
CCCC(=O)Nc1cc2c3c(c1)CC(=O)N3CCC2	?	6%	-3%	1%	-3%
